# Inconclusive results are not listed. Values without a mark were called inactive. Activity calls are given as the source filed them. The call rests on the fitted dose curve; in most records, active means well fitted inhibition curve with a large enough effect; inconclusive means small, poorly fitted or top-dose-only effect; inactive means flat fitted curve, though single readings scatter.
# Test system: astro (control astrocytes)
# Assay: Drug repurposing screens with cells derived from glioblastoma tumor samples (AID 1345199); further: nearly all actives have a fitted effect of over 40% in size
# Details: viability, ATP luminescence, 48 h; series mostly up to 45.9 µM; activity, negative = cell killing: at the top concentration
# Procedure: CD133+ cells were isolated from GBM patient biopsies and cultured as neurospheres. Neurospheres from four patients were used to screen the NCATS pharmaceutical collection (NPC) library of approved drugs and bioactive compounds. […] The neurospheres were incubated with drugs for 48 hours in 1536-well format, then assayed with an ATP content cell viability assay. […] These hits were cherry picked to confirm activity in the four original GBM lines screened plus three other slower growing GMB lines (unable to yield enough cells for a full primary screen). Variable activities of the confirmed primary hits in the different GBM patient lines were observed. The patient line 206 responded to the greatest number of compounds and line 923 responded to the least amount of active compounds.
# On the % scale 0 is the no-effect control and ±100 the full control effect; potency means the concentration at half of the fitted maximal effect.
Compound,"activity, negative = cell killing [%]",Potency
C1CNCCN1,-3.46,–
NC(=O)C[C@@H](N)C(=O)O,3.86,–
CC[C@H]1OC(=O)[C@H](C)[C@@H](O[C@H]2C[C@@](C)(OC)[C@@H](O)[C@H](C)O2)[C@H](C)[C@@H](O[C@@H]2O[C@H](C)C[C@H](N(C)C)[C@H]2O)[C@](C)(O)C[C@@H](C)[C@@H]2N[C@@H](COCCOC)O[C@@H]([C@H]2C)[C@]1(C)O,-15.1,–
CCN(CC)CCOC(=O)c1ccc(N)cc1Cl,-14.4,–
CC1(C)S[C@@H]2[C@H](NC(=O)C(C(=O)Oc3ccc4c(c3)CCC4)c3ccccc3)C(=O)N2[C@H]1C(=O)O (stereo not given in full),-3.14,–
C=C1C(=C/C=C2\CCC[C@]3(C)[C@@H]([C@H](C)CCCC(C)(C)O)CC[C@@H]23)C[C@@H](O)C[C@@H]1O,–,22.4 µM (active)
CO/N=C(\C(=O)N[C@@H]1C(=O)N2C(C(=O)OCOC(=O)C(C)(C)C)=C(/C=C\c3scnc3C)CS[C@H]12)c1csc(N)n1,-13.4,–
CC(=O)S[C@@H]1CC2=CC(=O)CC[C@]2(C)[C@H]2CC[C@@]3(C)[C@@H](CC[C@@]34CCC(=O)O4)[C@H]12,-28.9,–
NNc1nnc(Cc2ccncc2)c2ccccc12,-14.2,–
O.O=C([O-])CC([S-])C(=O)[O-].[Au+].[Na+].[Na+] (stereo not given),-14.1,–
CCC(c1ccccc1)c1noc(CCN(CC)CC)n1 (stereo not given),2.46,–
COc1cc([C@@H]2c3cc4c(cc3C(O[C@@H]3O[C@@H]5COC(c6cccs6)O[C@H]5[C@H](O)[C@H]3O)C3COC(=O)[C@@H]32)OCO4)cc(OC)c1O (stereo not given in full),–,12.6 µM (active)
CCCCCCCCCC(=O)O,-7.01,–
NCCCC[C@H](NC(=O)[C@@H]1CCCN1C(=O)[C@@H]1CSSC[C@H](N)C(=O)N[C@@H](Cc2ccc(O)cc2)C(=O)N[C@@H](Cc2ccccc2)C(=O)N[C@@H](CCC(N)=O)C(=O)N[C@@H](CC(N)=O)C(=O)N1)C(=O)NCC(N)=O,–,inactive
COc1ccnc(CS(=O)c2nc3cc(OC(F)F)ccc3[nH]2)c1OC (stereo not given),-15.8,–
CCOC(=O)COc1ccc2c(=O)cc(-c3ccccc3)oc2c1,–,inactive
N[C@@H](C(=O)N[C@H]1C(=O)N2C(C(=O)O)=C(Cl)CC[C@H]12)c1ccccc1,-9.35,–
Cc1[nH]cnc1C[C@H]1CCc2c(C)c3ccccc3n2C1=O,-12.5,–
COC[C@H](c1ccc(C(F)(F)F)cc1)N1CCN(C2(C)CCN(C(=O)c3c(C)ncnc3C)CC2)C[C@H]1C,-14,–
CO[C@H]1[C@@H](O)[C@H](N)[C@@H](O[C@H]2O[C@H]([C@H](C)N)CC[C@H]2N)[C@H](O)[C@@H]1N(C)C(=O)CN,4.47,–

Compound,"activity, negative = cell killing [%]",Potency
O=S(O)CO,-6.41,–
CCCC(=O)N1CCCN(c2nc(N)c3cc(OC)c(OC)cc3n2)CC1,3.38,–
O=C(Cn1c(=O)sc2ccc(Cl)cc21)N1CCN(CCO)CC1,-8.01,–
C=Cc1ccccc1,-4.84,–
Nc1c(CC(=O)O)cccc1C(=O)c1ccccc1,–,inactive
O=C(CCCN1CCC(n2c(=S)[nH]c3ccccc32)CC1)c1ccc(F)cc1,-20,–
CCCCOC(=O)C(=O)Nc1cccc(-c2nn[nH]n2)c1,-7.81,–
CCCCc1cc2c(=O)c(C(=O)OC)c[nH]c2cc1OCc1ccccc1,-12.4,–
CC1(C)S[C@@H]2[C@H](NC(=O)[C@H](N)c3ccccc3)C(=O)N2[C@H]1C(=O)OCOC(=O)[C@@H]1N2C(=O)C[C@H]2S(=O)(=O)C1(C)C,-4.02,–
CCCC(=O)O[C@]1(C(=O)COC(=O)CC)[C@@H](C)C[C@H]2[C@@H]3CCC4=CC(=O)C=C[C@]4(C)[C@@]3(F)[C@@H](O)C[C@@]21C,-24.1,–
CS(=O)(=O)OCCCNCCCOS(C)(=O)=O,-4.37,–
CC(=O)O[C@H]1C[C@@H]2CC[C@@H]3[C@H](CC[C@@]4(C)[C@H]3C[C@H](N3CC[N+](C)(C)CC3)[C@@H]4OC(C)=O)[C@@]2(C)C[C@@H]1N1CC[N+](C)(C)CC1,-19.5,–
O=S(O)CNc1ccc(S(=O)(=O)c2ccc(NCS(=O)O)cc2)cc1,-11.7,–
COC(C)=O,-8.95,–
C=C[C@]1(C)C[C@@H](OC(=O)CO)[C@]2(C)[C@H](C)CC[C@]3(CCC(=O)[C@H]32)[C@@H](C)[C@@H]1O,-8.05,–
c1ccc2c(CCC3CCNCC3)c[nH]c2c1,-20.7,–
O=P(O)(O)OC(Cn1cncn1)(Cn1cncn1)c1ccc(F)cc1F,-12.2,–
O=C(O)c1cccc(/C=C2/C[C@@H]3[C@@H](/C=C/[C@@H](O)C4CCCCC4)[C@H](O)C[C@@H]3O2)c1,-14.1,–
Cc1ccc(/C(=C\CN2CCCC2)c2cccc(/C=C/C(=O)O)n2)cc1,–,22.4 µM (active)
CN(C)Cc1ccccc1,-7.81,–

# Reference: PubChem BioAssay (NCATS)
